This passage reports Potency results from PubChem BioAssay (NCATS).

Records with an inconclusive call do not appear. A call without a number means that no potency is given here. Active and inactive are the calls of the source. The call rests on the fitted dose curve; in most records, active means well fitted curve in the direction sought with a large enough effect; inconclusive means small, poorly fitted or top-dose-only effect, or another doubt; inactive means no such curve, though single readings can be large; an effect the other way counts as inactive or inconclusive.

The nature of one assay: qHTS for Inhibitors of Plasmodium falciparum (HB3) proliferation (AID 504318). Further: nearly all actives have a fitted effect of over 60% in size. Further: potency means the concentration at half of the fitted maximal effect. Particulars: P. falciparum HB3 in erythrocytes, SYBR Green DNA, 72 h; series mostly up to 7.21 µM. An outline of the steps: (§1)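 Parasite growth measured as SYBR Green DNA fluorescence (ex 485, em 535 nm) after overnight lysis following 72 h culture at 37 °C, 0.3% parasitemia, 2.5% hematocrit. Values normalized against DMSO and 0.29 uM artemisinin controls, with plate-stack correction.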
For `CC(=O)C1=C(C)N(Cc2ccccc2)C(=O)NC1c1ccco1` (stereo not given), the Potency entry was “inactive”.
As for `C=CC[C@@H]1C=C[C@H](ON=C(C)CCN2CCCc3nc(C)c(C)cc32)[C@H](CO)O1`, the Potency was 2.51 µM (active).
`COCCN1C(=O)C2=C(C1=O)C1N(C)c3ccccc3[C@@]13C[C@@H](CO)N(S(=O)(=O)c1ccc(OC)cc1)C3=N2` (stereo not given in full): the Potency entry was “inactive”.
Consider `COC(=O)CC=C1c2ccccc2OC[C@@H](OC)[C@H]1C`, for which the Potency result was “inactive”.
Consider `CCCC[C@]12Cc3cc(OC)c(OC)cc3[C@H](O1)C1=C(CC3(CCCCC3)OC1=O)O2`, for which the Potency result was “inactive”.
Take `COC(=O)CC=C[C@H](C)[C@@H](NC(=O)C(F)(F)F)c1ccccc1Br`: the Potency result was “inactive”.
In the case of `CC(C)(C)Nc1oc(-c2ccccc2)nc1-c1ccccc1`, the Potency result was “inactive”.
Take `CCN1C(=O)N[C@@H](c2cccc(C(F)(F)F)c2)[C@H](C(C)=O)[C@H]1C`: the Potency entry was “inactive”.
The same measure, in the same setting: the result for `COCCN1C(=O)NC(CCc2ccccc2)C(C(=O)OC)=C1C` (stereo not given) reads “inactive”; that for `C[C@@H]1CC[C@H]2C(=O)O[C@H](COc3ccc(C(C)(C)C)cc3)CN2[C@@H]1c1ccc(Br)cc1`, “inactive”.
Consider `COC(=O)C1=C(C(=O)OC)[C@@H]2Nc3ccccc3[C@@]23C[C@@H](C(=O)OC)N(C(=O)Nc2ccc(C(F)(F)F)cc2)C3=N1`, for which the Potency result is “inactive”.
Regarding `C=CCN=C1NC(c2cccc(F)c2)C(C(=O)OC)=C(C)N1Cc1ccccc1` (stereo not given), the Potency entry was “inactive”.
On the same count and under the same terms, under `CC(C)CON=C1C[C@@H](O)[C@@H](O)[C@@H]2[C@H]3C(=O)N(C[C@@H]4CCCO4)C(=O)[C@@H]3CC[C@@H]12` stands “inactive”; under `O=C(C=NO)NCCCCNC(=O)C=NO`, “inactive”.
Turning to `CC(=O)C1=C(C)N(Cc2ccccc2)C(=O)NC1c1cccc(F)c1` (stereo not given), the Potency result is “inactive”.
Consider `COc1ccc(O[C@H]2C=C[C@@H](c3ccccc3)O[C@H]2COC(=O)CCC(C)=NO[C@@H]2O[C@H](COC(C)=O)[C@@H](OC(C)=O)[C@H](OC(C)=O)[C@@H]2OC(C)=O)cc1`, for which the Potency entry was “inactive”.
Regarding `CC(=O)C1=C(C)N(CC#C[Si](C)(C)C)C(=O)N(C(C)=O)C1c1ccccc1` (stereo not given), the Potency result is “inactive”.
For `COC(=O)c1ccc(CN2C(=O)[C@]3(OCCC=C[C@@H]3C)c3ccccc32)cc1`, the Potency entry is “inactive”.
Take `COc1cc(C(CC2=CCCCC2)NC(=O)C(F)(F)F)cc(OC)c1OC` (stereo not given): the Potency result was “inactive”.
On the same count and under the same terms, under `C[C@H]1Cc2c(-c3ccccc3)nc3c(c2CO1)CN(C(=O)Nc1cccc(C#N)c1)CC3` stands “inactive”.
For `CCCNC(=O)OC[C@H]1O[C@H](CCON=C(C)CCN2CCCc3nc(C)c(C)cc32)C=C[C@H]1Oc1ccc(OC)cc1`, the Potency is 1.69 µM (active).

The nature of the next assay: qHTS for Inhibitors of Plasmodium falciparum (CP250) proliferation (AID 504320). Particulars: P. falciparum CP250 in erythrocytes, SYBR Green DNA, 72 h; series mostly up to 6.7 µM. An outline of the steps:
as §1
Take `COC(=O)[C@H](C=C[C@H](C)Cc1cc(Br)cc(OCc2ccccc2)c1OC)OCc1ccccc1`: the Potency result is “inactive”.
For the molecule `COC(=O)C1=C(C(=O)OC)[C@@H]2N(C)c3ccc(OC)cc3[C@@]23C[C@@H](C(=O)OC)N(C(=O)c2ccco2)C3=N1`, the Potency entry was “inactive”.
Still for that read-out and setting: under `CCCCCCCC=CC1=CC2(C)CC1(C)C(CCCCCCC)CC2=O` (stereo not given) stands “inactive”.
Same read-out and setting: under `Cc1cc(F)ccc1O[C@H]1C=C[C@@H](c2ccc3c(c2)OCO3)O[C@H]1CO` stands “inactive”; under `COC(=O)N[C@@H](c1ccco1)C(C(C)=O)C(=O)OC` (stereo not given in full), “inactive”.
As to `COc1ccc(OC[C@@H]2CC3[C@@H](CC[C@@H](C)[C@H]3c3ccc(Br)cc3)C(=O)O2)cc1` (stereo not given in full), the Potency result is “inactive”.
Still for that read-out and setting: under `COC(=O)N1C2=C(c3ccccc3[C@@H]1CC(=O)O)[C@@H]1O[C@@H](C2)c2ccccc21` stands “inactive”.
On to `C=C=CCCN1C(=O)NC(c2ccccc2)C(C(=O)OC)=C1C` (stereo not given), for which the Potency entry was “inactive”.
`COC(=O)c1ccccc1C[C@]1(C(=O)OC)C=C[C@H](C)[C@@H](c2ccccc2)N1C(=O)C(F)(F)F`: the Potency entry was “inactive”.
For the molecule `COC1=C[C@H](C(=O)NCCOC(C)=O)[C@@]2(C)Cc3ccccc3[C@@H]2CC1=O`, the Potency result was “inactive”.
With `CC(=O)C1=C(C)N(Cc2ccccc2)C(=O)NC1c1ccco1` (stereo not given), the Potency entry is “inactive”.
In the case of `COCCN1C(=O)C2=C(C1=O)C1N(C)c3ccccc3[C@@]13C[C@@H](CO)N(S(=O)(=O)c1ccc(OC)cc1)C3=N2` (stereo not given in full), the Potency entry is “inactive”.
`COC(=O)CC=C1c2ccccc2OC[C@@H](OC)[C@H]1C`: the Potency result is “inactive”.
Same read-out and setting: under `CCCC[C@]12Cc3cc(OC)c(OC)cc3[C@H](O1)C1=C(CC3(CCCCC3)OC1=O)O2` stands “inactive”; under `COC(=O)CC=C[C@H](C)[C@@H](NC(=O)C(F)(F)F)c1ccccc1Br`, “inactive”; under `CC(C)(C)Nc1oc(-c2ccccc2)nc1-c1ccccc1`, “inactive”.
For `COCCN1C(=O)NC(CCc2ccccc2)C(C(=O)OC)=C1C` (stereo not given), the Potency result was “inactive”.
Take `COC(=O)C1=C(C(=O)OC)[C@@H]2Nc3ccccc3[C@@]23C[C@@H](C(=O)OC)N(C(=O)Nc2ccc(C(F)(F)F)cc2)C3=N1`: the Potency result was “inactive”.
As to `C=CCN=C1NC(c2cccc(F)c2)C(C(=O)OC)=C(C)N1Cc1ccccc1` (stereo not given), the Potency entry is “inactive”.
Turning to `O=C(C=NO)NCCCCNC(=O)C=NO`, the Potency result is “inactive”.
In the case of `CC(=O)C1=C(C)N(Cc2ccccc2)C(=O)NC1c1cccc(F)c1` (stereo not given), the Potency result was “inactive”.
Take `COc1ccc(O[C@H]2C=C[C@@H](c3ccccc3)O[C@H]2COC(=O)CCC(C)=NO[C@@H]2O[C@H](COC(C)=O)[C@@H](OC(C)=O)[C@H](OC(C)=O)[C@@H]2OC(C)=O)cc1`: the Potency entry was “inactive”.
The same measure, in the same setting: the result for `COc1cc(C(CC2=CCCCC2)NC(=O)C(F)(F)F)cc(OC)c1OC` (stereo not given) reads “inactive”; that for `C[C@H]1Cc2c(-c3ccccc3)nc3c(c2CO1)CN(C(=O)Nc1cccc(C#N)c1)CC3`, “inactive”.
